Consider 28 molecules from PubChem BioAssay (NCATS).

Each structure is given as a SMILES string. Records with an inconclusive call do not appear. The source made the active and inactive calls. Calls come from the whole dose curve; as a rule, active = well fitted inhibition curve with a large enough effect; inconclusive = small, poorly fitted or top-dose-only effect; inactive = flat fitted curve, though single readings scatter.

In this assay the test system is HACAT. Description: qHTS assay to identify novel small-molecules to repurpose for Merkel cell carcinoma treatment (AID 1296009). Note: nearly all actives have a fitted effect of over 60% in size. The conditions noted are these: MCC and control cell lines, CellTiter-Glo viability, 72 h; at 44.8 µM (top of the series) unless noted. The method in brief: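 Viability readout: ATP luminescence (CellTiter-Glo) after 72 hr drug exposure at 37 degree celsius. Dose-response format was 8 points for NPC and 11 points for MIPE; data normalized to in-plate controls.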
Background: qHTS replaces the single test concentration by a dilution series.
For the molecule `COc1cccc(OC)c1-c1ccc(C[C@H](NC(=O)c2c(Cl)cccc2Cl)C(=O)O)cc1`, the outcome was inactive. The result for `Nc1ncnc2c1c(COc1cccc(Cl)c1)nn2C1CCOCC1` reads “inactive”; that for `C=C1CC/C=C(/C(=O)O)CCC2C1CC2(C)C` (stereo not drawn), “inactive”; that for `COC(=O)C1=CO[C@@H](O[C@@H]2O[C@H](CO)[C@@H](O)[C@H](O)[C@H]2O)[C@@H]2[C@@H](C)[C@@H](O)C(O)[C@H]12` (stereo partly drawn), “inactive [at 17.4 µM]”. `C=C1C(=O)O[C@@H]2CC(C)=C([C@@H](C)CCCOC(C)=O)[C@@H](O)[C@H]12`: the result was inactive. Take `O=C(C[C@@H]1C(C(=O)O)=CO[C@@H](O[C@@H]2O[C@H](CO)[C@@H](O)[C@H](O)[C@H]2O)/C1=C\CO)OCCc1ccc(O)c(O)c1`: the outcome was “inactive [at 17.4 µM]”. The result for `C/C1=C\CC(C)(C)/C=C/C/C(C(=O)O)=C/CC1` reads “inactive”; that for `OC[C@H]1O[C@@H](OCc2ccccc2)[C@H](O[C@@H]2OC[C@@H](O)[C@H](O)[C@H]2O)[C@@H](O)[C@@H]1O`, “inactive [at 17.4 µM]”; that for `COc1cc(/C=C/C(=O)O)ccc1O[C@@H]1O[C@H](CO)[C@@H](O)[C@H](O)[C@H]1O[C@@H]1OC[C@](O)(CO)[C@H]1O`, “inactive [at 17.4 µM]”. In the case of `COC(=O)C1(C)CCCC2(C)c3ccc(C(C)C)cc3C(O)C(O)C12` (stereo not drawn) it was “inactive”. Turning to `O=C(O)CC(CCc1ccccc1)OC1OC(CO)C(O)C(O)C1O` (stereo not drawn), the molecule was classed as inactive.

`CC1=C[C@@H]2[C@H]3[C@@H]4O[C@@](C)(CC[C@H]4O)[C@H]3CC(=O)[C@]23C(=O)N[C@@H](CC(C)C)[C@@H]3[C@@H]1C`: the outcome was inactive. In the case of `COc1ccc(/C=C/C(=O)O[C@@H]2[C@@H](O[C@@H]3O[C@H](CO)[C@@H](O)[C@H](O)[C@H]3O)[C@@H](O)[C@H](O[C@H]3C4C=CO[C@@H](O[C@@H]5O[C@H](CO)[C@@H](O)[C@H](O)[C@H]5O)C4[C@@]4(CO)O[C@@H]34)O[C@H]2C)cc1` (stereo partly drawn) it was “inactive [at 9.27 µM]”; in that of `NCCCCN(Cc1nc2ccccc2[nH]1)[C@H]1CCCc2cccnc21`, “inactive [at 17.4 µM]”. The result for `COc1cc(/C=C/C(=O)OC[C@H]2O[C@@H](OC3CC(C)=C(C(=O)O)C(C)(C)C3)[C@H](O)[C@@H](O)[C@@H]2O)cc(OC)c1O` (stereo partly drawn) reads “inactive [at 17.4 µM]”. Consider `CC1CCC2(NC1)OC1C(O)C3C4CCC5CC(O[C@@H]6O[C@H](CO)[C@@H](O)[C@H](O)[C@H]6O[C@@H]6O[C@@H](C)[C@H](O)[C@@H](O)[C@H]6O)CCC5(C)C4CCC3(C)C1C2C` (stereo partly drawn), for which the outcome was “inactive [at 17.4 µM]”. Take `O=C(O)CCc1c(C(=O)O)[nH]c2cc(Cl)cc(Cl)c12`: the outcome is “inactive [at 17.4 µM]”. In the case of `C=C(C(=O)OC)[C@]12O[C@@](C)(CC[C@@]3(O)/C(=C\C)C(=O)O[C@]3(C)C[C@@H]1OC(=O)C(CO)CN1CCCC1C(=O)O)CC2=O` (stereo partly drawn) it was “inactive [at 17.4 µM]”. With `CC(C)c1cc2c(c(O)c1O)[C@@]13CCCC(C)(C)C1[C@@H](O)[C@@H]2OC3=O` (stereo partly drawn), the call was inactive. Take `CC1CC(O)/C=C/C(O)/C=C\C(=O)O1` (stereo not drawn): the outcome is “inactive [at 92 µM]”.

As for `C=C1C(=O)O[C@@H]2C[C@]3(C)[C@@H](CCC(C)=O)[C@@H]3C[C@H]12`, the molecule was called inactive.

Take `C/C(=C\C(=O)C[C@@]12C(=O)O[C@]3(C)CC[C@H]1C[C@H]23)C(N)=O`: the molecule was classed as inactive. The result for `C=C(COC(=O)CC(C)C)C1Cc2cc(C(C)=O)ccc2O1` (stereo not drawn) reads “inactive”; that for `CN(C)CCC[C@]1(c2ccc(F)cc2)OCc2cc(C#N)ccc21`, “inactive”; that for `C=C1C(OC(C)=O)[C@@]23CCC4[C@](C)(C(=O)O)CCC[C@@]4(C)[C@]2(O)CC[C@H]1C3` (stereo partly drawn), “inactive”. Consider `CC(=O)OC1C(CO)OC(O[C@H]2[C@H](OC(=O)[C@]34CCC(C)(C)C[C@H]3C3=CCC5[C@@]6(C)CC[C@H](O[C@@H]7O[C@H](C(=O)O)[C@@H](O)[C@H](O[C@@H]8OC[C@@H](O)[C@H](O)[C@H]8O)[C@H]7O[C@@H]7O[C@H](CO)[C@H](O)[C@H](O)[C@H]7O)[C@@](C)(C=O)C6CC[C@@]5(C)[C@]3(C)C[C@H]4O)O[C@H](C)[C@H](OC3OC(C)C(OC4OCC(O)C(O)C4O)C(O)C3O)[C@@H]2O)C(O)C1O` (stereo partly drawn), for which the outcome is “inactive [at 9.27 µM]”. Turning to `O=C(O)c1cc(C(F)(F)F)ccc1N1CC[C@H](OCc2ccccn2)C1`, the call was inactive. The result for `C/C(=C\CCC(C)(C)O)CCO[C@@H]1O[C@H](CO[C@@H]2O[C@@H](C)[C@H](O)[C@@H](O)[C@H]2O)[C@@H](O)[C@H](O)[C@H]1O` reads “inactive [at 17.4 µM]”.
